Compound activity (PubChem BioAssay)
Gal4-VP16 FLuc = inhibits Gal4-VP16 luciferase reporter, ROR gamma counter-screen; Potency, µM (highest dose often 53.6 µM), for the others: at the highest dose activity, negative = inhibition, actives largely listed as inhibitors; AID 2546; Drosophila S2 Gal4-VP16 UAS-luciferase, luminescence, 20 h; actives 3.5% (n = 310,000);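 further: Gal4-VP16 expression switched on by copper sulfate through the metallothionein promoter; potency means the concentration at half of the fitted maximal effect; nearly all actives have a fitted effect of over 50% in size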
LDHA block = LDHA (human) enzyme inhibition; purified LDHA, NADH/diaphorase-resazurin fluorescence; active compounds read low; activity change, % (values are at about 110 or 230 µM); actives 0.15% (n = 480,000); in the data active means activity change below about -30%; inconclusive means mostly about -25% to -30%;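 further: plate controls were DMSO wells for no effect and wells without enzyme for full effect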
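Human LDH5 (2 nM) was incubated with 0.06 mM NADH and 0.2 mM pyruvate for 5 min at room temperature in Tris pH 7.4. Remaining NADH was coupled through diaphorase/resazurin, and resorufin fluorescence was read at 0 and 20 min.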
IL1B secr inh = inhibitors of inflammasome signaling (IL-1 beta secretion); THP-1 LPS/ATP IL-1B secretion, AlphaLISA, 16 h; active compounds read low; AID 743279; activity change, % at 57.5 µM; actives 4.7% (n = 360,000); in the data active means activity change below about -50%; inconclusive means mostly about -30% to -49%
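THP-1 cells pretreated 1 hr with compounds (up to 57.5 uM final), then stimulated with LPS (250 ng/mL final) plus ATP (1.25 mM final); secreted IL-1B measured by AlphaLISA after 16 hr, decreased signal indicating inhibition.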
TDP1 cell noCPT = qHTS for Inhibitors of human tyrosyl-DNA phosphodiesterase 1 (TDP1): qHTS in cells in absence of CPT; AID 686978, 2013; actives 15% (n = 420,000); Potency, µM (titrated, usually from 46.2 µM), for inactives: top-dose activity change, negative = growth inhibition, usual class: inhibitors; DT40 Tdp1-/- hTDP1 cells, no CPT, ATP luminescence, 48 h; further: potency means the concentration at half of the fitted maximal effect; nearly all actives have a fitted effect of over 55% in size
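Luminescent ATP content (CellTiter-Glo) served as the growth readout. Knockout chicken DT40 cells expressing human TDP1 were exposed to compounds without camptothecin for a minimum 48 hr at 37 °C.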
DT40 TDP1 CPT = DT40-hTDP1 cell growth loss with CPT; chicken DT40 Tdp1-/-;hTDP1 cells + 20 nM CPT, ATP luminescence, 48 h; Potency, µM (highest dose often 46.2 µM), for the others: at the highest dose activity change, negative = growth inhibition, actives largely listed as inhibitors; actives 12% (n = 420,000); further: potency means the concentration at half of the fitted maximal effect; nearly all actives have a fitted effect of over 55% in size
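Chicken DT40 Tdp1-/- cells stably complemented with human TDP1 were seeded at 400 cells/well in medium containing 20 nM camptothecin, exposed to pin-transferred compounds, and grown at 37 °C for at least 48 hr. Viability was read as ATP luminescence.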
RORg inh = inhibitors of mouse ROR gamma transcriptional activity. P51450. Drosophila S2 Gal4-RORgamma UAS-luciferase reporter, 20 h. Potency, µM (titrated, usually from 53.6 µM), without a hit: at the highest dose activity change, negative = inhibition, usual class: inhibitors. actives 5.4% (n = 310,000); further: potency means the concentration at half of the fitted maximal effect; nearly all actives have a fitted effect of over 60% in size
Target sequence (P51450 whole entry, looked up, the tested form may be a part): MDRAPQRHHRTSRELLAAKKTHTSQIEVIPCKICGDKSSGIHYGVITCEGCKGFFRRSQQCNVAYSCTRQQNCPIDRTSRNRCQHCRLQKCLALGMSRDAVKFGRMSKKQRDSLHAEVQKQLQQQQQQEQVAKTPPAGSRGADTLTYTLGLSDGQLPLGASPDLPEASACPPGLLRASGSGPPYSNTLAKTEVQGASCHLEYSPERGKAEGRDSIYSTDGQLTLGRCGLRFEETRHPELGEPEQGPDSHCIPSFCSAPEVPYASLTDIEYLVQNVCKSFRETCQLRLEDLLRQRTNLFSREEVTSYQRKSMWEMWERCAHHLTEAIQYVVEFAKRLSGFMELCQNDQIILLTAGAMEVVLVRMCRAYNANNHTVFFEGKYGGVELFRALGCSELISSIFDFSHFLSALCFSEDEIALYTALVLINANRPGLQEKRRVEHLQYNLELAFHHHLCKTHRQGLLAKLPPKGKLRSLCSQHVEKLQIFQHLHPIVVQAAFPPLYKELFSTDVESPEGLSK
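In this cell-based reporter format, copper sulfate (700 uM final) drives Gal4–ROR gamma fusion expression from a metallothionein promoter in Drosophila Schneider cells; compounds preincubated 1 hr, reporter read after 20 hr at ambient temperature.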
Numbers without * were called inactive; ? = inconclusive; . = not tested or not shown; [ ] = another dose, or the depositor's remark. This is a sample that favours compounds with a hit; in the whole collection about 18% have one here. Unless noted, the call rests on the fitted dose curve; in most records, active means well fitted curve in the direction sought with a large enough effect; inconclusive means small, poorly fitted or top-dose-only effect, or another doubt; inactive means no such curve, though single readings can be large; an effect the other way counts as inactive or inconclusive. Unless noted, on the % scale 0 is the no-effect control and ±100 the full control effect.

SMILES	Gal4-VP16 FLuc	LDHA block	IL1B secr inh	TDP1 cell noCPT	DT40 TDP1 CPT	RORg inh
CCOC(=O)C1CCN([C@H]2CS(=O)(=O)C[C@@H]2S(=O)(=O)c2ccc(F)cc2)CC1	.	-2.9	.	.	.	.
Cc1nn(C)c(C)c1C(=O)NCc1cc(Cl)c2c(c1)OCCCO2	.	1.2	.	.	.	.
Cc1nc2ccc(NS(=O)(=O)c3c(F)cccc3F)cc2s1	.	-6.9	6.1	16.4µM*	16.4µM*	.
Cc1ccc(-c2cc(C(=O)O)c3cccc(Cl)c3n2)o1	.	0.3	.	.	.	.
Cc1ccc(C(C)C)cc1OCC(=O)NC1CCCCCCC1	.	-0.5	-57.4*	?	18.4µM*	.
O=C1c2ccccc2OC2(C=Cc3ccccc3O2)N1Cc1ccccc1 (stereo unspecified)	8.3%	0.1	0.0	18.4µM*	4.61µM*	26.6%
Cn1c(=O)c2c(nc(Cl)n2Cc2cccc(Cl)c2)n(C)c1=O	.	0.4	.	.	.	.
CN(Cc1ccccc1)c1ccc(-c2nc(-c3ccccn3)no2)cc1[N+](=O)[O-]	.	-3.9	.	18.4µM*	?	.
COc1ccc(NC(=O)c2oc3c(c2C)-c2nn(Cc4ccccc4Cl)cc2CC3)cc1OC	.	22.7	.	20.6µM*	20.6µM*	.
COc1cc(CNc2ncc(-c3ccc(Br)cc3)n2C)cc(OC)c1OC	5.3%	-4.1	-5.9	?	10.3µM*	-12.1%
O=C(Nc1cccc(C(F)(F)F)c1)C1CCCN1c1ncnc2ccccc12 (stereo unspecified)	.	3.0	.	.	.	.
CCOc1cccc2sc(N(CCCN(C)C)C(=O)c3ccc(C(=O)c4ccccc4)cc3)nc12	-25.6%	-1.4	-87.7*	-5.3%	?	?
C=CCn1c(Oc2cccc(C)c2)nc2c1c(=O)n(C)c(=O)n2C	18.3%	5.3	32.7	?	-27.1%	6.3%
CCCSc1nc2c(c(=O)[nH]c(=O)n2C)n1Cc1ccccc1Cl	.	-22.9	.	.	.	.
Cc1ccc(C(=O)c2cc([N+](=O)[O-])ccc2N2CCCCC2)cc1C	-11.1%	-1.3	0.0	5.17µM*	3.26µM*	-7.9%[10 µM]
COc1ccc2c(CCNC(=O)c3ccc(C)cc3)c[nH]c2c1	.	-1.0	.	.	.	.
CCCC(=O)Nc1ccc(C(=O)NCc2cccnc2)cc1	.	2.2	.	.	.	.
CCOC(=O)C1CCCN(C(=O)C2CCN(Cc3nc(-c4ccc(Cl)cc4)oc3C)CC2)C1 (stereo unspecified)	.	-2.1	-24.0	20.6µM*	?	.
COc1ccc(NC(=O)c2cc(-c3cc(C)c(C)cc3O)n[nH]2)c(OC)c1	-19.1%	2.8	4.5	?	-0.4%	-22.0%
COc1ccc(OC)c(/C=C/c2c3ccccc3cc[n+]2C)c1	.	-2.0	.	1.41µM*	2.24µM*	.
CCOC(=O)CN1NC2(CCC(C(C)(C)C)CC2)NC1=S (stereo unspecified)	?	-3.4	6.2	-4.2%	3.5%	10µM*
Cc1nc(S/C(=C/c2ccc(-c3ccc(Cl)cc3)o2)C(=O)O)n[nH]1	2.82µM*	-2.3	40.0	?	?	1.41µM*
Cc1ccc(S(=O)(=O)/N=C2/NC(=O)/C(=C\c3cc(Br)cc(Br)c3O)S2)cc1	-16.7%	-12.3	9.4	-4.4%	-8.9%	11.2µM*
CCc1nc2ccc(C(=O)N3CCN(c4cc(C)ccc4C)CC3)cc2nc1CC	-3.1%	-1.1	16.4	?	?	12.5%
CCN1CCN(CCNC(=O)C2CCN(Cc3nc(-c4ccc(Cl)cc4)oc3C)CC2)CC1	-0.8%	.	.	.	.	11.1%
Cc1ccc2c(N)c(C)ccc2n1	.	69.2	.	.	.	.
OC[C@@H]1CN(Cc2cccc3ccccc23)C[C@H](n2cnc3c(NCc4ccco4)ncnc32)O1	.	-3.7	?	20.6µM*	20.6µM*	.
COc1cc(OC)cc(OCC(=O)NC2CCCCCC2)c1	.	4.8	.	.	.	.
COc1cc(C2(c3ccc(O)c(OC)c3)C(=O)Nc3c(C)cc(Br)cc32)ccc1O	.	-5.8	-102.2*	0.1%	1.7%	.
CN(C)S(=O)(=O)c1cccc(C(=O)OCC(=O)Nc2sccc2C(N)=O)c1	-24.0%	3.8	-16.6	20.6µM*	14.6µM*	24.2%
